In PubChem BioAssay:
Activity calls are given as the source filed them.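 Rule for the calls, unless noted: active = fluorescence slope higher than the sample average by over 3 SD (cut at about -0.22 in these data, passing the limit was not always enough); inactive = the rest.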

Tested on: not listed separately
Assay: endothelial E-selectin expression blockers – imaging, HUVEC, immunofluorescence, MLSMR starter and 10KST1 sets, primary screen (AID 487;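 active = visually confirmed hit in the image check and inhibition above 20%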;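 for inhibition: signal is fraction of cell area covered by stained E-selectin grains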;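 for nuclei count: 100% = median nuclei count of all wells on the same plate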)
Settings: HUVEC TNFalpha-induced E-selectin immunofluorescence imaging, at 2 µM; inhibition: stronger effect = higher value; nuclei count: measured here: cell number, toxicity

Question: Which nuclei count does the source give for `CC1CCN(S(=O)(=O)c2cccc(C(=O)Nc3ccccn3)c2)CC1` here?
Answer: 90.4%

Question: And the inhibition?
Answer: 4.5% (inactive)

Question: Which results are given for `CC(=O)Nc1ccc(N=Cc2nc(-c3ccc(C)cc3)oc2O)cc1`?
Answer: nuclei count: 132%; inhibition: -287% (inactive)

Question: Which results are given for `CN(C(=O)C1CCCO1)c1nnc(-c2ccncc2)s1` (centres undefined)?
Answer: nuclei count: 103%; inhibition: -10.8% (inactive)

Question: What does the source list for `CCOC(=O)c1[nH]c(C)c(C(=O)NC)c1C`?
Answer: nuclei count: 103%; inhibition: -37.7% (inactive)

Biological target: Voltage-gated potassium channel subunit beta-2 (Rattus norvegicus) (UniProt P62483)
Assay: inhibitors of rat Kvbeta2 reductase activity – biochemical, NADPH fluorescence, primary screen (AID 622);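 note: slope of raw intensity against log time taken from 70 to 1610 s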
Settings: recombinant KvBeta, 4-cyanobenzaldehyde reduction, at 10 µM, stronger effect = higher value

Sequence of Voltage-gated potassium channel subunit beta-2 (Rattus norvegicus) (P62483 whole entry, looked up): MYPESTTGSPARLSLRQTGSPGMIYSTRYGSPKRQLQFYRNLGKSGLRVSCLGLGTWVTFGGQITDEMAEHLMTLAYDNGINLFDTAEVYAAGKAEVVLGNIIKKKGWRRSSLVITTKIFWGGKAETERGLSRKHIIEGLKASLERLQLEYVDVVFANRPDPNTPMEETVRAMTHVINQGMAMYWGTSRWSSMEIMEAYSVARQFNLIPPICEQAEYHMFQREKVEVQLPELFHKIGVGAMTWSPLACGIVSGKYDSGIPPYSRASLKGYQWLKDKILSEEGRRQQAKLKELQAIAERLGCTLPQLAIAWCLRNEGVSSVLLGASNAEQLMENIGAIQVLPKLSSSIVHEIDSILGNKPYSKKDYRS

Question: Which fluorescence slope does the source give for `CCN1CCN(C(CNC(=O)c2ccc3c(c2)OCO3)c2cccnc2)CC1` (centres undefined) here?
Answer: -0.541 (inactive)

Question: For `Cc1cccnc1-n1c(CCN2C(=O)c3ccccc3C2=O)nc2ccccc2c1=O`, which fluorescence slope is on record?
Answer: -0.327 (inactive)

Question: Which fluorescence slope does the source give for `COc1cc2c(N3CCOCC3)cc(O)c(CC(=O)Nc3ccccc3)c2cc1OC` here?
Answer: -0.344 (inactive)

Question: For `Cc1ccc(-c2nc3cc(NC(=O)C(C)C)ccc3o2)cc1C`, which fluorescence slope is on record?
Answer: -0.453 (inactive)

Question: Which fluorescence slope does the source give for `Cc1ccc(-c2nnc(N3CCN(C(=O)CN4C(=O)c5ccccc5C4=O)CC3)c3ccccc23)cc1` here?
Answer: -0.468 (inactive)

Question: For `Cc1cccc(OCC(=O)N(Cc2cccs2)C2CCS(=O)(=O)C2)c1C` (centres undefined), which fluorescence slope is on record?
Answer: -0.639 (inactive)

Question: Which fluorescence slope does the source give for `CCN(CC)C(=O)Cn1c(=O)n(Cc2ccccc2Cl)c2c1c(=O)n(C)c(=O)n2C` here?
Answer: -0.45 (inactive)

Question: With `CCOc1ccccc1NC(=O)CCSc1nc2n[nH]c(C)c2c(=N)n1-c1ccccc1Cl` as the compound, how does the fluorescence slope read?
Answer: -0.417 (inactive)

Question: Which fluorescence slope does the source give for `COc1ccc(N2C(=O)CCC(C(=O)N3CCCCC3)C2c2ccc(OC)c(OC)c2)cc1` (centres undefined) here?
Answer: -0.412 (inactive)

Question: Which fluorescence slope does the source give for `COCCNC(=O)C(c1ccc(O)cc1)N(Cc1ccco1)C(=O)CCC(=O)Nc1nccs1` (centres undefined) here?
Answer: -0.499 (inactive)

Question: Which fluorescence slope does the source give for `C=CCN1C(=O)C2(/C(=C(\O)c3ccc4c(c3)OCCO4)C(=O)C(=O)N2CCCOC)c2ccccc21` (centres undefined) here?
Answer: -0.465 (inactive)

Question: With `COc1cc2[nH]c(=O)c(C(=O)NCCCN3CCCCC3)c(O)c2cc1OC` as the compound, how does the fluorescence slope read?
Answer: -0.583 (inactive)

Question: For `CCc1[nH]nc2c1C1(CCN(C(=O)OCc3ccccc3)CC1)C(C#N)=C(N)O2`, which fluorescence slope is on record?
Answer: -0.494 (inactive)

Question: Which fluorescence slope does the source give for `O=C(Nc1cccc2ccccc12)N1CCN(c2ccccc2)CC1` here?
Answer: -0.525 (inactive)

Question: For `CC(=O)N1CCC(N(C(=O)Nc2ccc(C)c(C)c2)C2CCCC2)CC1`, which fluorescence slope is on record?
Answer: -0.258 (inactive)

Question: Which fluorescence slope does the source give for `O=C1CCCc2nc(N3CCCCC3)sc21` here?
Answer: -0.424 (inactive)

Question: With `C=CCOc1ccc(C2/C(=C(\O)c3c(C)[nH]c(C(=O)OC)c3C)C(=O)C(=O)N2CCN(C)C)cc1` (centres undefined) as the compound, how does the fluorescence slope read?
Answer: -0.536 (inactive)

Question: With `Cc1cc(NC(=O)c2cccc(S(=O)(=O)N3CC(c4ccccc4)CC3=O)c2)no1` (centres undefined) as the compound, how does the fluorescence slope read?
Answer: -0.562 (inactive)

Question: With `CCN(CCCNC(=O)CC1Oc2ccc(C)cc2NC1=O)Cc1ccccc1` (centres undefined) as the compound, how does the fluorescence slope read?
Answer: -0.495 (inactive)

Question: With `CN1CCc2nc(SCCOc3ccccc3)c(C#N)cc2C1` as the compound, how does the fluorescence slope read?
Answer: -0.346 (inactive)

Question: With `COc1ccc(S(=O)(=O)N2CCC(C(=O)Nc3c(F)cccc3F)CC2)cc1` as the compound, how does the fluorescence slope read?
Answer: -0.392 (inactive)

Question: With `Cc1nc2ccc(NC(=O)NCc3ccco3)cc2s1` as the compound, how does the fluorescence slope read?
Answer: -0.338 (inactive)

Question: For `CCNc1ccc(C(=O)OCC)cc1NC(=O)c1cc(S(=O)(=O)N2CCOCC2)ccc1C`, which fluorescence slope is on record?
Answer: -0.551 (inactive)

Question: Which fluorescence slope does the source give for `CC1CCN(c2nc3c(c(=O)n(C)c(=O)n3C)n2Cc2ccccc2)CC1` here?
Answer: -0.39 (inactive)

Question: For `O=C(Oc1cc2oc(=O)c3c(c2cc1Cl)CCCC3)c1ccco1`, which fluorescence slope is on record?
Answer: -0.14 (inactive)

Question: For `CCOC(=O)CNC(=O)CSc1nc(N)cc(N)n1`, which fluorescence slope is on record?
Answer: -0.385 (inactive)

Question: For `CCCC(=O)C1=C(N(C)c2ccccc2)CC(C)(C)C(C(=O)OC)C1=O` (centres undefined), which fluorescence slope is on record?
Answer: -0.445 (inactive)

Question: With `CCOC(=O)c1ccc(N2C(=O)CC(N(C)CCc3ccc(OC)c(OC)c3)C2=O)cc1` (centres undefined) as the compound, how does the fluorescence slope read?
Answer: -0.431 (inactive)

Question: Which fluorescence slope does the source give for `COc1ccc(C2=NOC(C(=O)NC3CCCCC3)C2)cc1OC` (centres undefined) here?
Answer: -0.547 (inactive)

Question: For `CCOC(=O)c1cc(CC)sc1NC(=O)CCC(=O)O`, which fluorescence slope is on record?
Answer: -0.433 (inactive)

Question: For `O=C(C1CCN(c2nnc(-n3cccc3)s2)CC1)N1CCOCC1`, which fluorescence slope is on record?
Answer: -0.418 (inactive)

Question: Which fluorescence slope does the source give for `Cn1cc(Br)c(C(=O)NC2CCCCC2)n1` here?
Answer: -0.408 (inactive)

Question: For `CC1NC2(C(=O)N(Cc3ccccc3)c3ccccc32)C2C(=O)N(c3ccccc3)C(=O)C12` (centres undefined), which fluorescence slope is on record?
Answer: -0.567 (inactive)

Question: For `O=C1CC(N2CCN(C3CCc4ccccc4C3)CC2)C(=O)N1c1ccccc1` (centres undefined), which fluorescence slope is on record?
Answer: -0.378 (inactive)

Question: For `CCCOc1cccc(C(=O)Nc2cc(NC(=O)c3ccco3)ccc2OC)c1`, which fluorescence slope is on record?
Answer: -0.278 (inactive)

Question: Which fluorescence slope does the source give for `Cn1c(SCC(=O)Nc2ccc3c(c2)OCO3)nnc1-c1cnccn1` here?
Answer: -0.366 (inactive)
